Among the data in PubChem BioAssay (NCI) are growth inhibition values, retold here.

Assay [1] in a line: NCI Yeast Anticancer Drug Screen. Data for the rad50 strain (AID 155).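 Note: 0% = growth of vehicle-only cultures of the same strain.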 The note with it: S. cerevisiae rad50 strain growth inhibition, hits give high values. In short, it runs like this: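 Genetically altered yeast (DNA repair pathway); compound treatment; growth inhibition vs vehicle ctrl.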
Assay [2] can be described thus: NCI Yeast Anticancer Drug Screen. Data for the mec2-1 strain (AID 157). The conditions noted are these: S. cerevisiae mec2-1 strain, hits give high values. The procedure, abridged:
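Growth inhibition is read against vehicle-treated controls after compound exposure of the mec2-1 yeast strain, which is defective in DNA damage repair or cell cycle control.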

The nature of assay [3]: NCI Yeast Anticancer Drug Screen. Data for the sgs1 mgt1 strain (AID 161).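 Note: 0% = growth of cultures given vehicle only.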 The note with it: S. cerevisiae sgs1 mgt1 strain, hits give high values. In short, it runs like this:
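Compounds are added to genetically altered yeast, and growth is compared with cultures given vehicle alone to give percent inhibition.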

A short description of assay [4]: NCI Yeast Anticancer Drug Screen. Data for the cln2 rad14 strain (AID 165).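 Note: 0% = growth equal to vehicle treated cultures.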 The note with it: S. cerevisiae cln2 rad14 strain, hits give high values. In short, it runs like this:
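Growth inhibition, relative to vehicle-treated controls, is the read-out. The test organism is a yeast strain with defined genetic alterations, cln2 rad14.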

Assay [5] can be described thus: NCI Yeast Anticancer Drug Screen. Data for the bub3 strain (AID 167). The conditions noted are these: S. cerevisiae bub3 mutant strain, hits give high values. The procedure, abridged:
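Yeast carrying a defined mutation is treated with each compound, and growth is compared with that of vehicle-exposed cells to give inhibition.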

Assay [6] in a line: NCI Yeast Anticancer Drug Screen. Data for the mlh1 rad18 strain (AID 175). The conditions noted are these: S. cerevisiae mlh1 rad18 strain growth inhibition, hits give high values. In short, it runs like this:
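Cells of a genetically altered yeast strain, deficient in DNA damage repair, were treated with compound. Their growth was then compared with that of vehicle-treated cultures to give inhibition.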

Setting [7] is: at 5.0 µM (retest, dose inferred, filed as 0.5).
[8] abbreviates: at 50.0 µM (retest, dose inferred, filed as 5.0).

The panel holds about 79,000 compounds, 15% with a hit somewhere; the sample as a whole holds those more often. Unmarked numbers belong to inactive results. Calls of active or inactive are those of the source. Cut-off read from the data, not from the text of the source: active = growth inhibition above about 70%; inactive = the rest.

Consider `Cc1cc2c(cc1C)[n+](=O)c(C(=O)C/C(=N/NC(=O)CC#N)C(=O)Nc1ccccc1C(F)(F)F)c(C)n2[O-]`, for which the growth inhibition was 53% in assay [1] (setting [7]); 53% in assay [1] (setting [8]); 92.4% (active) in assay [1] (at 50.0 µM); 57% in assay [2] (setting [7]); 57% in assay [2] (setting [8]); 91% (active) in assay [2] (at 50.0 µM). Moreover, the growth inhibition in assay [3] (setting [7]) is 58%; in assay [3] (setting [8]) it was 58%; in assay [3] (at 50.0 µM), 91.8% (active); in assay [4] (setting [7]), 38%; in assay [4] (setting [8]), 38%; in assay [4] (at 50.0 µM), 91.5% (active). Moreover, the growth inhibition is 46% in assay [5] (setting [7]); 46% in assay [5] (setting [8]); 94% (active) in assay [5] (at 50.0 µM); 54% in assay [6] (setting [7]); 54% in assay [6] (setting [8]); 90.8% (active) in assay [6] (at 50.0 µM).
As to `CNc1ccc(N)cc1`, the growth inhibition in assay [1] (setting [7]) is 6%; in assay [1] (setting [8]), -9%; in assay [1] (at 50.0 µM), -15.1%; in assay [2] (setting [7]), -2%; in assay [2] (setting [8]), -5%; in assay [2] (at 50.0 µM), 21.6%. The growth inhibition in assay [3] (setting [7]) was -8%; in assay [3] (setting [8]), -2%; in assay [3] (at 50.0 µM), -3.85%; in assay [4] (setting [7]) it was 5%; in assay [4] (setting [8]), 1%; in assay [4] (at 50.0 µM) it was 26.4%. The growth inhibition in assay [5] (setting [7]) is 9%; in assay [5] (setting [8]), 8%; in assay [5] (at 50.0 µM), 7.1%; in assay [6] (setting [7]) it was 0%; in assay [6] (setting [8]), -5%; in assay [6] (at 50.0 µM), -15.2%.
Take `c1cc(NC2CCCCC2)ccc1CN1CCOCC1`: the growth inhibition was 57% in assay [1] (setting [7]); 90% (active) in assay [1] (setting [8]); 55.3% in assay [1] (at 50.0 µM); 51% in assay [2] (setting [7]); 73% (active) in assay [2] (setting [8]); 70.5% (active) in assay [2] (at 50.0 µM). The growth inhibition in assay [3] (setting [7]) was 80% (active); in assay [3] (setting [8]), 88% (active); in assay [3] (at 50.0 µM) it was 70%; in assay [4] (setting [7]), 72% (active); in assay [4] (setting [8]), 87% (active); in assay [4] (at 50.0 µM), 63.8%. Also, the growth inhibition in assay [5] (setting [7]) is 80% (active); in assay [5] (setting [8]), 78% (active); in assay [5] (at 50.0 µM), 68.2%; in assay [6] (setting [7]), 56%; in assay [6] (setting [8]) it was 82% (active); in assay [6] (at 50.0 µM), 79% (active).
For the compound `O=C(Nc1cccc(Br)c1)Oc1ccc(Cl)c2cccnc12`, the growth inhibition in assay [1] (setting [7]) was 38%; in assay [1] (setting [8]), 98% (active); in assay [1] (at 50.0 µM), 89% (active); in assay [2] (setting [7]), 4%; in assay [2] (setting [8]), 99% (active); in assay [2] (at 50.0 µM) it was 91.1% (active). Moreover, the growth inhibition in assay [3] (setting [7]) was 7%; in assay [3] (setting [8]), 99% (active); in assay [3] (at 50.0 µM), 91.7% (active); in assay [4] (setting [7]) it was 4%; in assay [4] (setting [8]) it was 97% (active); in assay [4] (at 50.0 µM), 89% (active). In addition, the growth inhibition is -7% in assay [5] (setting [7]); 98% (active) in assay [5] (setting [8]); 89.9% (active) in assay [5] (at 50.0 µM); 16% in assay [6] (setting [7]); 98% (active) in assay [6] (setting [8]); 90.8% (active) in assay [6] (at 50.0 µM).
Turning to `N/N=C(\N)c1ccc2ccc3cccnc3c2n1`, the growth inhibition in assay [1] (setting [7]) is 1%; in assay [1] (setting [8]), 73% (active); in assay [1] (at 50.0 µM), 74% (active); in assay [2] (setting [7]), 2%; in assay [2] (setting [8]) it was 73% (active); in assay [2] (at 50.0 µM), 42.3%. Also, the growth inhibition in assay [3] (setting [7]) was -2%; in assay [3] (setting [8]), 77% (active); in assay [3] (at 50.0 µM), 56.8%; in assay [4] (setting [7]), -7%; in assay [4] (setting [8]) it was 62%; in assay [4] (at 50.0 µM) it was 45.9%. Further, the growth inhibition in assay [5] (setting [7]) is -3%; in assay [5] (setting [8]), 59%; in assay [5] (at 50.0 µM), 41.5%; in assay [6] (setting [7]), 13%; in assay [6] (setting [8]) it was 79% (active); in assay [6] (at 50.0 µM), 52.8%.
As for `COC(=O)/C=C1/Nc2ccc(Cl)cc2C(=O)NC1=O`, the growth inhibition in assay [1] (setting [7]) is 44%; in assay [1] (setting [8]), 56%; in assay [1] (at 50.0 µM), 39.3%; in assay [2] (setting [7]), 36%; in assay [2] (setting [8]), 45%; in assay [2] (at 50.0 µM), 27.2%. Further, the growth inhibition in assay [3] (setting [7]) is 36%; in assay [3] (setting [8]) it was 54%; in assay [3] (at 50.0 µM) it was 58.9%; in assay [4] (setting [7]), 23%; in assay [4] (setting [8]), 42%; in assay [4] (at 50.0 µM), 28.9%. For the same compound, the growth inhibition was 41% in assay [5] (setting [7]); 80% (active) in assay [5] (setting [8]); 30.8% in assay [5] (at 50.0 µM); 40% in assay [6] (setting [7]); 52% in assay [6] (setting [8]); 33.5% in assay [6] (at 50.0 µM).
As for `Cc1c(NC(=O)C(=O)N=NC(=O)c2ccncc2)c(O)c2ccccc2c1O`, the growth inhibition in assay [1] (setting [7]) is -15%; in assay [1] (setting [8]), 91% (active); in assay [1] (at 50.0 µM) it was 91% (active); in assay [2] (setting [7]), -31%; in assay [2] (setting [8]) it was 90% (active); in assay [2] (at 50.0 µM) it was 93.5% (active). Moreover, the growth inhibition is -5% in assay [3] (setting [7]); 69% in assay [3] (setting [8]); 91.9% (active) in assay [3] (at 50.0 µM); -24% in assay [4] (setting [7]); 82% (active) in assay [4] (setting [8]); 90.4% (active) in assay [4] (at 50.0 µM). Further, the growth inhibition in assay [5] (setting [7]) was 1%; in assay [5] (setting [8]), 96% (active); in assay [5] (at 50.0 µM), 91% (active); in assay [6] (setting [7]), -6%; in assay [6] (setting [8]), 93% (active); in assay [6] (at 50.0 µM), 91.3% (active).
Turning to `CCCCCCCCCCCCCCCCN(CC)CC`, the growth inhibition was 99% (active) in assay [1] (setting [7]); 99% (active) in assay [1] (setting [8]); 99.6% (active) in assay [1] (at 50.0 µM); 99% (active) in assay [2] (setting [7]); 99% (active) in assay [2] (setting [8]); 99.7% (active) in assay [2] (at 50.0 µM). In addition, the growth inhibition in assay [3] (setting [7]) was 99% (active); in assay [3] (setting [8]), 100% (active); in assay [3] (at 50.0 µM), 99.4% (active); in assay [4] (setting [7]) it was 97% (active); in assay [4] (setting [8]) it was 99% (active); in assay [4] (at 50.0 µM) it was 99.3% (active). Moreover, the growth inhibition was 98% (active) in assay [5] (setting [7]); 99% (active) in assay [5] (setting [8]); 99.7% (active) in assay [5] (at 50.0 µM); 99% (active) in assay [6] (setting [7]); 99% (active) in assay [6] (setting [8]); 99.6% (active) in assay [6] (at 50.0 µM).
As to `CCNc1ccc2c(c1)Cc1ccccc1-2`, the growth inhibition in assay [1] (setting [7]) was 45%; in assay [1] (setting [8]), 91% (active); in assay [1] (at 50.0 µM), 95.2% (active); in assay [2] (setting [7]), 4%; in assay [2] (setting [8]) it was 38%; in assay [2] (at 50.0 µM) it was 59.8%. Moreover, the growth inhibition in assay [3] (setting [7]) was 62%; in assay [3] (setting [8]) it was 90% (active); in assay [3] (at 50.0 µM), 96% (active); in assay [4] (setting [7]), 3%; in assay [4] (setting [8]), 73% (active); in assay [4] (at 50.0 µM) it was 71.8% (active). For the same compound, the growth inhibition in assay [5] (setting [7]) was -11%; in assay [5] (setting [8]) it was 33%; in assay [5] (at 50.0 µM) it was 12.1%; in assay [6] (setting [7]) it was 27%; in assay [6] (setting [8]), 87% (active); in assay [6] (at 50.0 µM), 90.7% (active).
Regarding `CC(CO)[C@H]1OC(=O)C=C2[C@@]13O[C@@H]3[C@H]1OC(=O)[C@@]3(C)[C@H]4O[C@H]4C[C@@]2(C)[C@@H]13` (stereo not given in full), the growth inhibition in assay [1] (setting [7]) was 51%; in assay [1] (setting [8]), 98% (active); in assay [1] (at 50.0 µM) it was 89.8% (active); in assay [2] (setting [7]), 47%; in assay [2] (setting [8]) it was 99% (active); in assay [2] (at 50.0 µM) it was 91% (active). For the same compound, the growth inhibition was 58% in assay [3] (setting [7]); 97% (active) in assay [3] (setting [8]); 88.2% (active) in assay [3] (at 50.0 µM); 59% in assay [4] (setting [7]); 98% (active) in assay [4] (setting [8]); 89.5% (active) in assay [4] (at 50.0 µM). Also, the growth inhibition was 66% in assay [5] (setting [7]); 98% (active) in assay [5] (setting [8]); 88.8% (active) in assay [5] (at 50.0 µM); 61% in assay [6] (setting [7]); 97% (active) in assay [6] (setting [8]); 89.8% (active) in assay [6] (at 50.0 µM).
